# Data from PubChem BioAssay (EPA / NIEHS).
# Active and inactive are the calls of the source. Rule for the calls: active = hit-call score of the fitted dose curve at least 0.9, where 1 is the maximum; inactive = score below 0.9.
# Read-out: HGF (gene 3082)
# Assay: LTEA_HepaRG_HGF: Life Technologies and Expression Analysis (LTEA) Assay for Hepatocyte Growth Facto (HGF) using HepaRG (AID 2283505)
# Settings: mRNA level, 48 h; actives raise or lower the signal
# In short: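 Differentiated HepaRG cells in serum-free induction medium exposed 48 h in duplicate, 8 half-log concentrations from 100 uM in 0.5% DMSO. HGF mRNA by qRT-PCR, normalised to ACTB, GAPDH, POLR2A; bidirectional fitting.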
SMILES,outcome,AC50
O=C(O)c1[nH]n(-c2ccc(S(=O)(=O)O)cc2)c(=O)c1N=Nc1ccc(S(=O)(=O)O)cc1,inactive,
CCCCCCCCCCCCCCOS(=O)(=O)O,inactive,
CC(=O)O,inactive,
CC(C)COC(=O)CCCCC(=O)OCC(C)C,inactive,
CC(C)(C)c1ccccc1,inactive,
CC(C)NCC(O)c1ccc(O)c(O)c1 (centres undefined),,0.166 µM (active)
CCCCCCCCCC[N+](C)(C)[O-],inactive,
c1ccc2occc2c1,inactive,
CC(=O)OCC(COC(C)=O)OC(C)=O,inactive,
Oc1ccc(O)cc1,inactive,
O=C(O)CC(O)(CC(=O)O)C(=O)O,inactive,
COc1ccc(C(=O)Nc2nc3ccccc3c(NCc3ccccc3)c2C#N)cc1,inactive,
NC=O,inactive,
CC(COCC(C)OC(=O)c1ccccc1)OC(=O)c1ccccc1 (centres undefined),inactive,
Cc1cn([C@H]2C=C[C@@H](CO)O2)c(=O)[nH]c1=O,inactive,
CCN(CC)CCOc1ccc(C(=C(Cl)c2ccccc2)c2ccccc2)cc1,inactive,
NCCOCCOCCN,inactive,
C/C=C/c1ccc(OC)cc1,inactive,
COC(=O)[C@H]1[C@H]2C[C@@H]3c4[nH]c5cc(OC)ccc5c4CCN3C[C@H]2C[C@@H](OC(=O)c2cc(OC)c(OC)c(OC)c2)[C@@H]1OC,inactive,
N[C@@H](Cc1c[nH]c2ccccc12)C(=O)O,inactive,
CSc1ccc(Oc2ccc(S(N)(=O)=O)cc2CN(C)C)cc1C,inactive,
OCC(O)CO,inactive,
CCc1nc(N)nc(N)c1-c1ccc(Cl)cc1,,50 µM (active)
CC(=O)[C@@]1(O)CC[C@H]2[C@@H]3CCC4=CC(=O)CC[C@]4(C)[C@H]3CC[C@@]21C,inactive,
